From PubChem
SARS PLpro yeast: inhibitors of SARS-CoV papain-like protease in yeast. S. cerevisiae expressing SARS-CoV PLpro, growth rescue. Potency, µM (top dose mostly 32.9 µM), for inactives: at the top dose activity, positive = growth rescue, usual class: activators. hit rate 0.19% among 330,000. AID 485353; calls by dose curve; further: 0% is about no effect; nearly all actives have a fitted effect of over 55% in size
NS1 inh: influenza NS1 inhibition | Potency, µM (highest dose often 46.1 µM), for the others: at the top dose activity, positive = more growth | hit rate 0.4% among 270,000 | AID 2326; calls by dose curve; further: actives are rising curves; nearly all actives have a fitted effect of over 50% in size
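Compounds were scored for reversing the slow growth caused by influenza A NS1 in S. cerevisiae, measured by optical density at 600 nm. Assay medium contained 2% galactose at pH 6.0; NS1-free yeast of the same strain were the positive control.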
Pf growth 96h: inhibits malaria parasite growth, 96 h | P. falciparum luciferase reporter growth, 96 h | Potency, µM (top dose mostly 28.7 µM), for the others: at the highest dose activity change, negative = inhibition, actives largely listed as inhibitors | hit rate 6.9% among 320,000; further: on the % scale 0 is the no-effect control and ±100 the full control effect
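Two-generation exposure (96 h) targets delayed-death phenotype. Reporter parasites carrying integrated firefly luciferase, in red cells at 2% hematocrit and 0.05% parasitemia final, kept at 37 C, 5% CO2; luminescence loss indicates inhibition.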
Pf growth 48h: P. falciparum growth inhibition at 48 hours (one generation) | P. falciparum luciferase growth in erythrocytes, 48 h | Potency, µM (doses to about 28.7 µM), for the others: at the highest dose activity change, negative = inhibition, usual class: inhibitors | hit rate 5.9% among 310,000 | AID 504832; further: on the % scale 0 is the no-effect control and ±100 the full control effect
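First compound was added to culture medium, then infected red cells at 0.1% parasitemia and 2% hematocrit (final). After incubation at 37 C under 5% CO2, luciferase detection reagent was dispensed and light output recorded.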
The depositor's hits bear a star; ! = repeats disagree; [ ] = dose if it differs, or a comment. Shown are actives, neighbours in structure and some others; about 10% of the full set was active somewhere. Unless noted, the call rests on the fitted dose curve; in most records, active means well fitted inhibition curve with a large enough effect; inconclusive means small, poorly fitted or top-dose-only effect, or another doubt; inactive means no such curve, though single readings can be large or run the other way. Potency means the concentration at half of the fitted maximal effect.

O=C(CSc1nnc(CNC(=O)c2ccco2)o1)Nc1ccccc1 was read as SARS PLpro yeast -3%, Pf growth 96h 26% and Pf growth 48h 13%.
For COc1ccc(CC(=O)OCC(=O)N2CCc3ccccc32)cc1OC the results were SARS PLpro yeast 2%, Pf growth 96h -12% and Pf growth 48h 3%.
For CC(Sc1nnc(-c2ccccc2F)n1C)C(=O)NC1CCCCC1 (stereo not drawn) the results were SARS PLpro yeast -12%, Pf growth 96h -2% and Pf growth 48h -5%.
CC(Nc1nc(-c2cccnc2)nc2ccccc12)c1ccc(F)cc1 (stereo not drawn) was read as SARS PLpro yeast -66%, NS1 inh -56%, Pf growth 96h 6.6µM* and Pf growth 48h 4.7µM*.
For O=C(O)CC(Cc1ccc(Cl)cc1)C(=O)Nc1cc(Cl)ccc1Cl (stereo not drawn) the results were SARS PLpro yeast 6%, NS1 inh 3%, Pf growth 96h 0% and Pf growth 48h -15%.
Screening Cc1ccc(C(=O)OCC(=O)NC(C)c2ccccc2)cc1C (stereo not drawn) returned SARS PLpro yeast 7%.
Screening COc1ccc(Cn2c(C)nc3c(c(=O)c4ccccc4n3C)c2=O)cc1 returned SARS PLpro yeast 0%, NS1 inh 0%, Pf growth 96h inconclusive and Pf growth 48h inconclusive.
Screening CSc1ccc(Cl)c(C(=O)Nc2ccc(Cl)cn2)c1 returned SARS PLpro yeast -1%, NS1 inh -3%, Pf growth 96h 7.4µM* and Pf growth 48h 11%.
Cc1ccc(CNC(=O)CN2CCN(Cc3ccc(C)cc3)C2=O)cc1 was read as SARS PLpro yeast 4%, NS1 inh -10% and Pf growth 96h 2.9µM*.
O=C(CCC(=O)N1CCCC1)N1CCCC1 was read as SARS PLpro yeast 1%, NS1 inh 6%, Pf growth 96h 37% and Pf growth 48h 31%.
For Cc1cc(N)n(-c2ncnc3scc(-c4ccc(Cl)cc4)c23)n1 the results were SARS PLpro yeast -13%, NS1 inh 20%, Pf growth 96h inconclusive and Pf growth 48h inconclusive.
Screening COc1ccc(OCCn2c(=O)sc3ccccc32)cc1 returned SARS PLpro yeast -2%, NS1 inh -11%, Pf growth 96h 2.9µM* and Pf growth 48h 51%.
Screening CCn1c(CCC(=O)N(C)CC(=O)Nc2cccc(F)c2)nc2cc(S(=O)(=O)N(C)C)ccc21 returned SARS PLpro yeast 2%, Pf growth 96h inconclusive and Pf growth 48h inconclusive.
CCOc1ccc(N(C(=O)CNC(=O)c2cccs2)C(C(=O)NCC2CCCO2)c2ccc(OC)c(OC)c2)cc1 (stereo not drawn) was read as SARS PLpro yeast -1%, NS1 inh -10%, Pf growth 96h -5% and Pf growth 48h 9.3µM*.
CCn1c(/C=C/Nc2ccccc2)[n+](CC)c2ccc(Cl)cc21 was read as SARS PLpro yeast 2%, NS1 inh -9%, Pf growth 96h 8.3µM* and Pf growth 48h inconclusive.
For Cc1ccc(Nc2ccc(-n3ccnc3)nn2)cc1C the results were SARS PLpro yeast -8%, NS1 inh -81%, Pf growth 96h 10µM* and Pf growth 48h inconclusive.
For COc1ccc(S(=O)(=O)N2CCCCC2)cc1NC(=O)CSc1nnc(C2CC2)n1C the results were SARS PLpro yeast -10%, Pf growth 96h inconclusive and Pf growth 48h -18%.
For CCn1c(COc2ccccc2C)nnc1SCC(=O)N1CCCCC1 the results were SARS PLpro yeast 2%, NS1 inh 4%, Pf growth 96h 7.4µM* and Pf growth 48h inconclusive.
`Cn1cc(S(=O)(=O)N2CCCC2)cc1C(=O)NCc1ccccc1` gave SARS PLpro yeast -9%, NS1 inh 23%, Pf growth 96h -7% and Pf growth 48h 19%.
Cc1cccc(CNC(=O)C2CCC(=O)N(C3CCCCCC3)C2)c1 (stereo not drawn) was read as SARS PLpro yeast -1%, NS1 inh 0%, Pf growth 96h inconclusive and Pf growth 48h -10%.
Screening CCn1ncc(Cl)c1C(=O)Nc1ccc2c(c1)CCC2 returned SARS PLpro yeast -1%, NS1 inh -8%, Pf growth 96h 0% and Pf growth 48h 33%.
COc1ccc(OC)c(-c2cc(C(=O)N3CCc4ccccc4C3)no2)c1 was read as SARS PLpro yeast -10%, NS1 inh -47%, Pf growth 96h 9.3µM* and Pf growth 48h 22%.
CCOC(=O)c1c(NC(=O)CN2CCCCC2)sc(C)c1C was read as SARS PLpro yeast 0%, NS1 inh 2%, Pf growth 96h -7% and Pf growth 48h -19%.
`O=C(Cc1ccccc1)NCC(=O)N/N=C/c1cccs1` gave SARS PLpro yeast -5%, NS1 inh 11%, Pf growth 96h 15% and Pf growth 48h 111%.
COc1c2c(cc3oc(=O)ccc13)OC(C)(C)C=C2 was read as SARS PLpro yeast 1%, NS1 inh -5%, Pf growth 96h 0.0047µM* and Pf growth 48h 7%.
For CCOC(=O)c1cn(CC)c2cc(Cl)c([N+](=O)[O-])cc2c1=O the results were SARS PLpro yeast -1%, NS1 inh 2%, Pf growth 96h inconclusive and Pf growth 48h 13µM*.
For Cc1ccc(-n2c(O)c(C=Nc3ccc(S(=O)(=O)N(C)C)cc3)c(=O)[nH]c2=O)cc1 the results were SARS PLpro yeast -9%, NS1 inh 7% and Pf growth 96h 2.1µM*.
O=C(NCCn1ccc2ccccc21)c1cccc([N+](=O)[O-])c1 was read as SARS PLpro yeast -4%, Pf growth 96h 27% and Pf growth 48h 21%.
Cc1ccc(Nc2cc(C)c3c(O)cccc3n2)cc1C was read as SARS PLpro yeast -2%, NS1 inh -55%, Pf growth 96h 2.6µM* and Pf growth 48h 2.6µM*.
`Cc1ccc(NS(=O)(=O)c2ccc3c(c2)NC(=O)CCS3)c(Br)c1` gave SARS PLpro yeast -1%, NS1 inh 10%, Pf growth 96h inconclusive and Pf growth 48h 6.6µM*.
For COc1ccc(OC)c2c1sc(=NC(=O)C1COc3ccccc3O1)n2C (stereo not drawn) the results were SARS PLpro yeast 1%, NS1 inh 3%, Pf growth 96h 18% and Pf growth 48h 0%.
`COc1ccc(Nc2ncnc3ccccc23)cc1` gave SARS PLpro yeast 4%, NS1 inh -1% and Pf growth 48h 132%.
`Cc1cccc(N2CCN(C(=O)NC(C)c3ccc(F)c(F)c3)CC2)c1C` (stereo not drawn) gave SARS PLpro yeast -4%, NS1 inh -9%, Pf growth 96h 12µM* and Pf growth 48h 12µM*.
Screening CSc1ccc(-c2nc(CSCC(=O)NCCCN3CCOCC3)c(C)o2)cc1 returned SARS PLpro yeast 7%, NS1 inh -6% and Pf growth 96h 9.3µM*.
Screening CCOC(=O)N1CCN(CCC(=O)Nc2ccc(F)c(F)c2)CC1 returned SARS PLpro yeast -3%, NS1 inh 2%, Pf growth 96h 15µM* and Pf growth 48h inconclusive.
